Assay results from ChEMBL document CHEMBL4513146, “CO-ADD screening of Karazin Kharkiv National University (Ukraine) compounds”.
Entries with a potency or affinity are not part of this list.

Tests used:
[1] = system: Klebsiella pneumoniae; conditions: Concentration 32 ug.mL-1;; ASSAY_TEST Inhibition of Bacterial Growth; detection method Absorption (OD600); MEDIA CAMHB; plate type 384well; NBS; CORNING #3640; time 18 hr
[2] = system: Candida albicans; conditions: Concentration 32 ug.mL-1; ASSAY_TEST Inhibition of Fungal Growth; detection method Absorption (OD530)
[3] = system: Cryptococcus neoformans; conditions: Concentration 32 ug.mL-1; ASSAY_TEST Inhibition of Fungal Growth; detection method Resazurin; Absorption (OD600-OD570); plate type 384well; NBS; CORNING #3640

SMILES	Inhibition [1]	Inhibition [2]	Inhibition [3]
Cc1nnc2c(S(=O)(=O)N(Cc3ccccc3Cl)c3ccc(F)c(F)c3)cccn12	13.53%	0.59%	-7.47%
CCOC(=O)c1ccccc1NC(=O)Cn1nc2c3cc(-c4ccc(Cl)cc4)nn3ccn2c1=O	14.78%	2.98%	-20.88%
COC(=O)c1cccc(NC(=O)Cn2nc3ccc(-c4ccccc4)nn3c2=O)c1	-4.82%	4.96%	-15.91%
COc1ccccc1CNC(=O)Cn1nc2c(SCc3ccc(Cl)cc3)nccn2c1=O	9.05%	2.3%	-6.8%
CC(C)(C)Sc1ccc2nn(CC(=O)NCc3ccc(Cl)cc3)c(=O)n2n1	10.39%	0.88%	-9.66%
NC(=O)CSc1nnc2c(=O)n(-c3ccc(F)cc3)ccn12	0.07%	2.37%	-6.51%
COc1ccc(N2CCN(C(=O)Cn3nc4ccc(-c5ccccc5)nn4c3=O)CC2)cc1	3.53%	-1.43%	-4.25%
COc1ccc(OC)c(NC(=O)Cn2nc3c4cc(-c5ccc(Cl)cc5)nn4ccn3c2=O)c1	3.06%	-0.3%	-21.9%
Cc1ccc(C)c(C(=O)CSc2nnc3c(=O)n(-c4ccc(F)c(F)c4)ccn23)c1	16.06%	4.02%	-10.11%
COc1ccc2[nH]cc(C(=O)CSc3nnc4c(=O)n(-c5ccc(F)cc5)ccn34)c2c1	12.89%	3.24%	-7.69%
Cc1ccc(Cn2c(=O)c3ccccc3n3c(=O)n(CC#N)nc23)cc1	6.47%	-0.23%	-25%
Cc1c(Cl)cccc1-n1ccn2c(=O)n(Cc3ccc(F)cc3)nc2c1=O	-1.56%	6.3%	-16.32%
CCCNC(=O)CSc1nnc2c(=O)n(-c3ccc(F)cc3)ccn12	12.9%	2.11%	-15.58%
Cc1c(Cl)cccc1-n1ccn2c(=O)n(Cc3cccc(F)c3)nc2c1=O	6.93%	10.08%	-17.54%
COc1ccc(CCNC(=O)Cn2nc3c(N4CCOCC4)nccn3c2=O)cc1OC	17.72%	2.21%	-10.16%
Cc1cc2nn(CC(=O)Nc3cc(F)ccc3F)c(=O)n2c(Nc2ccc(C)c(F)c2)n1	8.03%	1.75%	-8.46%
COc1ccc(-c2cc3c4nnc(SCC(=O)Nc5ccccc5F)n4ccn3n2)cc1	6.81%	-0.08%	-26.1%
Cc1cc(C)cc(NC(=O)Cn2nc3ccc(SC(C)(C)C)nn3c2=O)c1	7.43%	7%	-18.29%
COc1cc(NC(=O)Cn2nc3ccc(-c4ccc(Cl)cc4)nn3c2=O)cc(OC)c1	6.35%	1.47%	-13.03%
Cc1cc(C)cc(Nc2nc(C)cc3nn(CC(=O)Nc4ccc(F)cc4F)c(=O)n23)c1	15.5%	32.59%	-6.19%
Cc1nnc2ccc(S(=O)(=O)N(Cc3ccc(F)cc3)c3ccc(Cl)cc3)cn12	9.19%	1.14%	-10.26%
COc1cccc(-n2ccn3c(SCc4ccc(C)cc4)nnc3c2=O)c1	12.94%	3.44%	-15.83%
CCOC(=O)c1ccc(NC(=O)CSc2nnc3c4cc(-c5ccc(OC)cc5)nn4ccn23)cc1	14.8%	-1.16%	-22.98%
CCCCc1ccc(NC(=O)Cn2c(=O)c3nnc(C(C)C)n3c3ccccc32)cc1	18.09%	-0.74%	-30.75%
Cc1cccc(NC(=O)Cn2nc3c(SCc4ccccc4)nccn3c2=O)c1C	5.49%	0.78%	-13.96%
CCc1cccc(NC(=O)CSc2nnc3c(=O)n(-c4ccccc4)ccn23)c1	3.17%	8.67%	-15.51%
COc1ccc(-c2cc3c4nn(CC(=O)Nc5cccc(C(C)=O)c5)c(=O)n4ccn3n2)cc1	3.99%	4.25%	-13.63%
CCOc1ccc(-n2ccn3c(SCC(=O)c4cc(C)c(C)cc4C)nnc3c2=O)cc1	2.47%	2.99%	-7.59%
